Assay results reported in PubChem BioAssay AID620 (Sanford-Burnham Center for Chemical Genomics, 2007).
The whole screen tested about 87,000 compounds, of which about 360 (0.41%) were called active. Cut-off read from the data, not from the text of the source: active = cytotoxicity above about 50%; inactive = the rest. The sample as a whole holds a higher share of actives than the screen did.

Assay: HT1080 cell viability loss – fluorescence readout (AID 620);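 note: cells exposed to compound overnight then 4 h with Alamar Blue; 0% = vehicle DMSO and 100% = killing control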
Conditions: at 10 µM, stronger effect = higher value

Structure (SMILES)	cytotoxicity
Cc1noc(C)c1CSc1nc2ccccc2c(=O)n1-c1ccc(Cl)cc1	-2.7% (inactive)
O=C(O)CCn1c(=O)c2ccccc2c2ccccc2c1=O	2% (inactive)
Cn1ncc(N=Cc2ccc([N+](=O)[O-])cc2)c1C(=O)N1CCOCC1	-3.9% (inactive)
CCOC(=O)C1=C(C)N(CCCC(=O)O)C(=O)NC1c1ccccc1OC(=O)c1cccs1 (stereo unspecified)	-19.7% (inactive)
c1ccc(-c2nnc3sc(-c4cc5ccccc5o4)nn23)cc1	-3.1% (inactive)
O=c1oc2c(CN3CCOCC3)c(O)c(Cl)cc2c2c1CCC2	7.1% (inactive)
c1ccc2sc(-c3ccc4c(c3)OCO4)nc2c1	0.6% (inactive)
O=C(Nc1ccc(N2CCN(C(=O)c3ccc(Cl)cc3)CC2)cc1)c1cc2ccccc2o1	7% (inactive)
O=C(CCNS(=O)(=O)c1ccccc1F)NCc1ccc2c(c1)OCO2	-0.4% (inactive)
COC(=O)CN1C(=O)C2(C(C#N)=C(N)Oc3c2c(C)nn3-c2ccccc2)c2ccccc21 (stereo unspecified)	-65.1% (inactive)
COc1ccc(NC(=O)c2cc(=O)c3ccccc3o2)cn1	7% (inactive)
COCCOC(=O)c1[nH]c2c(c1C)C(=O)CC(c1ccc(F)cc1)C2 (stereo unspecified)	-9% (inactive)
CCC(=O)Nc1nonc1-c1nc2ccccc2n1Cc1ccc(Cl)c(Cl)c1	-2.7% (inactive)
Cc1c(C(=O)OCC(C)C)[nH]c2c1C(=O)CC(c1ccco1)C2 (stereo unspecified)	63.9% (active)
CC(/C=N/NC(=O)c1ccc(Br)cc1)=C\c1ccccc1	-15.4% (inactive)
O=C(Nc1ccc(N2CCN(C(=O)c3ccccc3)CC2)c(Cl)c1)c1ccco1	-4.5% (inactive)
CC1(C)CC(=O)C(C2C3=C(CC(C)(C)CC3=O)Oc3ccccc32)=C(O)C1 (stereo unspecified)	-2.6% (inactive)
COc1cc(C2C3=C(Nc4ncnn42)c2ccccc2CC3)cc(OC)c1OC (stereo unspecified)	63.8% (active)
Nc1nc(SCC(=O)Nc2ccccc2-c2ccccc2)n[nH]1	0.1% (inactive)
N#CC1=C(N)Oc2cc(O)ccc2C1c1cccs1 (stereo unspecified)	-3.3% (inactive)
O=C(N/N=C/C(Br)=C/c1ccccc1)c1n[nH]c2c1CCC2	66.4% (active)
CCOC(=O)C(C)Oc1cccc2c(=O)n(CC(=O)NCc3ccco3)ccc12 (stereo unspecified)	65.3% (active)
Cn1cc(/C=N/n2cnc3sc4c(c3c2=O)CCCC4)c2ccccc21	-0.6% (inactive)
CCN(CC)Cc1c(-c2ccccc2)[nH]c2ccc(C)cc2c1=O	5.1% (inactive)
CCOC(=O)CSC1=C(C#N)C(c2ccccc2OC)CC(=O)N1 (stereo unspecified)	-1% (inactive)
CC1=CCC(Cc2nc3ccccc3o2)C1(C)C (stereo unspecified)	0.6% (inactive)

Structure (SMILES)	cytotoxicity
COC(=O)CCS(=O)(=O)c1nc(-c2ccccc2)cc(C(F)(F)F)n1	2.4% (inactive)
Cc1nnc(Sc2nc(Sc3nnc(C)s3)nc(N3CCN(C)CC3)n2)s1	59.7% (active)
COC(=O)c1ccccc1NC1=C/C(=N\S(=O)(=O)c2cccs2)c2ccccc2C1=O	-53% (inactive)
CCOC(=O)c1[nH]c(C)c(C(=O)Nc2ccc(Cl)cc2)c1C	0.6% (inactive)
COc1ccc(Oc2cn[nH]c2-c2ccc(O)cc2O)cc1	19% (inactive)
Cc1ccc(S(=O)(=O)N2CCN(C(=O)c3ccc(OCc4c(C)noc4C)cc3)CC2)cc1	-2.3% (inactive)
COc1cccc(CNC(=O)c2cc3ccccn3n2)c1	0% (inactive)
COC(=O)c1cc2ccsc2n1Cc1nc(-c2ccc(OC)cc2)oc1C	-11.4% (inactive)
CC1CCCN(S(=O)(=O)c2ccc(NC(=O)CN3CCN(C)CC3)cc2)C1 (stereo unspecified)	-6.1% (inactive)
CCOC(=O)c1[nH]c(C)c(C(=O)OCC(=O)N2CCc3ccccc32)c1C	6.7% (inactive)
CC(C)(C)c1ccc(C(O)CCCN2CCC(C(O)(c3ccccc3)c3ccccc3)CC2)cc1 (stereo unspecified)	93.4% (active)
CSc1nc2ccccc2n1C(=O)Oc1ccccc1	13.7% (inactive)
COc1ccc(NC(=O)c2cc(OC)c(OC)c(OC)c2)cn1	3.1% (inactive)
CCC(C)NC(=O)CNS(=O)(=O)c1ccc(C)cc1 (stereo unspecified)	1.4% (inactive)
O=C(NCCCN1CCCC1=O)c1cccs1	1.9% (inactive)
COc1ccc(-c2nc(-c3ccccc3)c(-c3cc([N+](=O)[O-])ccc3C)[nH]2)cc1O	10.8% (inactive)
COc1ccc2[nH]cc(C(=O)N3CCCCC3)c(=O)c2c1	-0.4% (inactive)
Cc1cc(C)cc(C(=O)N2CC(=O)Nc3ccccc32)c1	63.6% (active)
CCc1ccccc1NS(=O)(=O)c1ccc2[nH]cc(C(=O)NCC3CCCO3)c(=O)c2c1 (stereo unspecified)	3.1% (inactive)
Cc1ccc(C(C(=O)NCc2ccccc2)N(C(=O)c2csnn2)c2cccc3ccccc23)o1 (stereo unspecified)	-5.1% (inactive)
Cc1n[nH]c(C)c1S(=O)(=O)N1CCCC(C(=O)NCc2cccs2)C1 (stereo unspecified)	2.8% (inactive)
O=C(COc1ccccc1)NCC(c1cccs1)N1CCOCC1 (stereo unspecified)	-8.1% (inactive)
C/C=C/COC(=O)c1[nH]c2c(c1C)C(=O)CC(c1ccc(N(C)C)cc1)C2 (stereo unspecified)	-0.3% (inactive)
COc1cc(-c2nnc3n2N=C(c2ccccc2)CS3)cc(OC)c1OC	66.9% (active)
CCC1=Nc2cc(C(=O)NCCCOC(C)C)ccc2Sc2ccccc21	39.6% (inactive)
CCOC(=O)c1[nH]c(C)c(C(=O)Nc2cc(OC)ccc2OC)c1C	58% (active)

Structure (SMILES)	cytotoxicity
Cc1cc(N2CCCC2)nc(-c2ccccc2O)n1	1.6% (inactive)
CCOc1ccc2nc(SCC)[nH]c2c1	15.4% (inactive)
CC(=O)N1[C@H](Cc2ccccc2)C=C[C@]1(C)C(=O)O	6.6% (inactive)
O=C(OCC(=O)N1CCc2ccccc21)c1cccnc1Cl	-2.9% (inactive)
COc1ccc(-c2cc(C(F)(F)F)n3nc(C)cc3n2)cc1	-1.8% (inactive)
CCN(CC)C(=O)CN(C#N)c1nc(OC)nc(N(C)C)n1	5.3% (inactive)
CCN1CC=C2C(C#N)=C(N)C(C#N)(C#N)[C@H](c3ccoc3)[C@H]2C1	-2.2% (inactive)
CCN(CC)c1ccc2c(c1)OC(N)=C(C#N)C2c1cccnc1 (stereo unspecified)	67.5% (active)
O=C(CN1C(=O)NC(Cc2ccccc2)C1=O)Nc1ccccc1 (stereo unspecified)	-3.1% (inactive)
Cc1cc(NC(=O)C2CC(=O)OC2c2ccccc2)no1 (stereo unspecified)	10.6% (inactive)
COc1ccc2nc(-c3ccccc3)[nH]c2c1	28.2% (inactive)
Oc1ccc(-c2nc(-c3ccc(O)c(O)c3)cs2)cc1	61.2% (active)
CCn1cnc2cc(NCc3nc4ccccc4n3C)ccc21	1.7% (inactive)
O=C(NC1CCCCCC1)C1CCN(C(=O)Cc2ccccc2)CC1	3.1% (inactive)
CCNc1nc(NCC)nc(N2CC(=O)N(CC(=O)OCC)C2=N)n1	4.9% (inactive)
Cc1nnc(Sc2nc3c(c(=O)[nH]c(=O)n3C)n2Cc2ccccc2Cl)s1	1% (inactive)
COc1ccc(CC(=O)N2CCN(C(=O)c3ccco3)CC2)cc1	4.7% (inactive)
COc1ccc(CNC(=O)Nc2ccc(C)cc2)cc1	-2.8% (inactive)
Cn1nc(-c2ccc(Cl)cc2)nc2c(=O)n(C)c(=O)nc1-2	51% (active)
Cc1ccc2[nH]c(-c3ccccc3)cc(=O)c2c1	71.1% (active)
CCOC(=O)c1ccccc1NC(=O)Cn1c(-c2nonc2N)nc2ccccc21	60.4% (active)
Cn1c(=O)c2c(nc(Br)n2CC(=O)c2cccs2)n(C)c1=O	-2.7% (inactive)
CCC1Oc2ccccc2N(CC(=O)NCCCN2CCOCC2)C1=O (stereo unspecified)	-2.1% (inactive)
CCOC(=O)c1c(NC(=O)CSc2nnc(-c3ccccc3C)n2C)sc(C(C)=O)c1C	-23.9% (inactive)
CC12CCC(C(=O)N3CCCCC3)(CC1=O)C2(C)C (stereo unspecified)	-0.3% (inactive)
CC(C)(C)c1ccc(C(=O)Nc2cnccn2)cc1	-0.1% (inactive)

Structure (SMILES)	cytotoxicity
O=C(Cn1cnc2ccccc2c1=O)OCC(=O)c1ccc2c(c1)OCCO2	-7.6% (inactive)
N#Cc1c(-c2ccc(Cl)cc2)ccn2nc(C3CCCCC3)nc12	-4% (inactive)
CC(=O)c1c(C)[nH]c(C(=O)N2CCN(c3ncccn3)CC2)c1C	-1.6% (inactive)
Cc1ccccc1-n1c(SCC(=O)N2CCOCC2)nc(O)cc1=O	3.4% (inactive)
CCOc1ccc(Nc2cc(C)nc(N3CCOCC3)n2)cc1	-0.6% (inactive)
COc1cccc(Oc2cn[nH]c2-c2ccc(O)cc2O)c1	55.2% (active)
O=S(=O)(c1ccc(N2CCC(c3ccc(Cl)cc3)=N2)cc1)N(CCO)CCO	-11.6% (inactive)
CSc1nnc(-c2ccccc2)o1	-3.8% (inactive)
COc1cc(NS(=O)(=O)c2ccc(OC)c(C)c2C)c(OC)cc1Cl	55.1% (active)
C=CCn1c(SCc2c(C)noc2C)nc2ccccc2c1=O	60.3% (active)
CCCCOc1ccc(C(=O)N2CC(C)OC(C)C2)cc1 (stereo unspecified)	-6.4% (inactive)
Cc1ccc2[nH]c3c(=O)n(CCCN4CCOCC4)cnc3c2c1	-1.5% (inactive)
CCc1ccccc1NC(=O)CN(C)Cc1nc(N)nc(Nc2ccccc2C)n1	-1% (inactive)
Cc1ccc(-c2noc(CCC(=O)NCc3ccco3)n2)cc1	64% (active)
O=C(CCn1c(=S)[nH]c2ccccc2c1=O)N1CCOCC1	-2.8% (inactive)
CCOC(=O)c1nc(N)c(=O)n(-c2ccc(C)cc2)n1	5.9% (inactive)
CCCCCCC(C)n1[nH]c(=O)c2c(C)cc(=O)[nH]c21 (stereo unspecified)	-5% (inactive)
O=C(CSc1nc2ccccc2o1)c1ccccc1	-3.2% (inactive)
Cc1cc(NC(=O)C2CC(c3ccc(Cl)cc3)=NO2)no1 (stereo unspecified)	-7.6% (inactive)
COc1ccc(NC(=O)c2nc3nccc(C)n3n2)cn1	10.5% (inactive)
COc1ccccc1NC(=O)c1ccc(NS(C)(=O)=O)cc1	-6.8% (inactive)
CC(=C/c1ccccc1)/C=N/NC(=O)c1cnccn1	-7.1% (inactive)
FC(F)(F)c1cc(-c2ccco2)nc(-n2cnc3ccccc32)n1	-14.2% (inactive)
